This is part of a sample that, as a whole, favours compounds with a hit. Of some 83,000 tested, about 20% had one in any assay.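 96-well plates, one dose, 48 hours. Percent growth reported; active if below 10.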 The source made the active and inactive calls.
Columns and labels:
Assay in all cases: NCI-60 one-dose screen, 48 h (100 = growth as untreated, 0 = no growth, -100 = all killed)
Details in all cases: 10 µM unless noted
SR leukemia = system: SR leukemia
RPMI-8226 leukemia = system: RPMI-8226 leukemia
OVCAR-8 ovarian = system: OVCAR-8 ovarian
OVCAR-5 ovarian = system: OVCAR-5 ovarian
OVCAR-4 ovarian = system: OVCAR-4 ovarian
SK-OV-3 ovarian = system: SK-OV-3 ovarian
IGROV1 ovarian = system: IGROV1 ovarian
OVCAR-3 ovarian = system: OVCAR-3 ovarian
HS 578T breast = system: HS 578T breast
NCI/ADR-RES ovarian = system: NCI/ADR-RES ovarian
BT-549 breast = system: BT-549 breast
MDA-MB-435 melanoma = system: MDA-MB-435 melanoma
SW-620 colon = system: SW-620 colon
MCF7 breast = system: MCF7 breast
HCT-116 colon = system: HCT-116 colon
KM12 colon = system: KM12 colon
HCC-2998 colon = system: HCC-2998 colon
T-47D breast = system: T-47D breast

Measured: growth

COc1ccc(C(=O)c2sc3nc4c(c(C(F)(F)F)c3c2N)CN(C(C)=O)CC4)cc1OC
inactive: SR leukemia 79.4% | RPMI-8226 leukemia 57.1% | OVCAR-8 ovarian 80.9% | OVCAR-5 ovarian 89.3% | OVCAR-4 ovarian 85.8% | SK-OV-3 ovarian 87.2% | IGROV1 ovarian 98.2% | OVCAR-3 ovarian 95.9% | HS 578T breast 81.6% | NCI/ADR-RES ovarian 84.7% | BT-549 breast 99.6% | MDA-MB-435 melanoma 99.7% | SW-620 colon 100% | MCF7 breast 83.4% | HCT-116 colon 89.3% | KM12 colon 97.6%

CC[n+]1ccc2c(c1)C(=O)c1nccc3c1c-2nc1ccccc13
active: SR leukemia 5.79% | OVCAR-8 ovarian -11.9% | OVCAR-4 ovarian -67.7% | SK-OV-3 ovarian -9.56% | OVCAR-3 ovarian -14.6% | HS 578T breast -21.8% | BT-549 breast -82.7% | MDA-MB-435 melanoma 4.27% | SW-620 colon 5.32% | HCT-116 colon -27.8% | HCC-2998 colon -21% | KM12 colon 8.87%
inactive: RPMI-8226 leukemia 66.2% | OVCAR-5 ovarian 87.7% | IGROV1 ovarian 17.1% | NCI/ADR-RES ovarian 75.1%

COC1=CC(=O)C(OC)=C(OC)C1=O
inactive: SR leukemia 36.5% | RPMI-8226 leukemia 67.1% | OVCAR-8 ovarian 101% | OVCAR-5 ovarian 107% | OVCAR-4 ovarian 77.4% | SK-OV-3 ovarian 92.5% | IGROV1 ovarian 113% | OVCAR-3 ovarian 104% | HS 578T breast 95.5% | NCI/ADR-RES ovarian 100% | BT-549 breast 101% | MDA-MB-435 melanoma 97.5% | SW-620 colon 101% | MCF7 breast 90.6% | HCT-116 colon 92.3% | HCC-2998 colon 117% | KM12 colon 110%

CC/C=C\C[C@H](O)C/C=C1/C(=O)C=C[C@@H]1C/C=C\CCCC(=O)NC
inactive: OVCAR-8 ovarian 11.1% | OVCAR-5 ovarian 20.2% | OVCAR-4 ovarian 44.4% | SK-OV-3 ovarian 11.4% | HS 578T breast 47.7% | MDA-MB-435 melanoma 15.2%
active: SR leukemia -27% | RPMI-8226 leukemia -3.18% | IGROV1 ovarian 7.71% | OVCAR-3 ovarian 4.67% | NCI/ADR-RES ovarian 6.92% | BT-549 breast -4.05% | SW-620 colon 7.47% | MCF7 breast 8.89% | HCT-116 colon -65% | HCC-2998 colon -90.7% | KM12 colon -44.3%

COc1ccccc1-c1ccc2c(N)c(C(=O)c3ccc4c(c3)OCO4)sc2n1
active: SR leukemia 9.21% | MDA-MB-435 melanoma 2.68%
inactive: RPMI-8226 leukemia 62.2% | OVCAR-8 ovarian 73.8% | OVCAR-5 ovarian 87.7% | OVCAR-4 ovarian 95.7% | SK-OV-3 ovarian 78.3% | IGROV1 ovarian 78.1% | OVCAR-3 ovarian 69.8% | HS 578T breast 87.6% | NCI/ADR-RES ovarian 38.7% | BT-549 breast 71.4% | SW-620 colon 42.2% | MCF7 breast 36.3% | HCT-116 colon 42.4% | HCC-2998 colon 71.4% | KM12 colon 53.8%

C/C(Cc1ccc(Cl)cc1)=C(\c1ccc(OCCN2CCCCCC2)cc1)c1ccc(OC(=O)Cc2ccccc2)cc1
active: SR leukemia 1.29%
inactive: RPMI-8226 leukemia 33% | OVCAR-8 ovarian 72.1% | OVCAR-5 ovarian 73.8% | OVCAR-4 ovarian 85% | SK-OV-3 ovarian 90.6% | IGROV1 ovarian 44.9% | OVCAR-3 ovarian 69.6% | HS 578T breast 62.3% | T-47D breast 57.6% | BT-549 breast 89.3% | MDA-MB-435 melanoma 46.3% | SW-620 colon 57.4% | MCF7 breast 18.6% | HCT-116 colon 38.2% | HCC-2998 colon 22.3% | KM12 colon 50.2%

COc1ccc(-c2cc(-c3ccc(N(C)C)cc3)nc(NC(=O)c3ccncc3)n2)cc1
inactive: SR leukemia 121% | RPMI-8226 leukemia 93% | OVCAR-8 ovarian 97.7% | OVCAR-5 ovarian 109% | OVCAR-4 ovarian 122% | SK-OV-3 ovarian 117% | IGROV1 ovarian 95.2% | OVCAR-3 ovarian 98.8% | HS 578T breast 97.2% | T-47D breast 88.9% | BT-549 breast 104% | MDA-MB-435 melanoma 104% | SW-620 colon 98.7% | MCF7 breast 78% | HCT-116 colon 94% | HCC-2998 colon 100% | KM12 colon 97.8%

CN1CCOCCOCCOc2ccccc2NC(=O)c2nc(cnc2N)-c2ccc(cc2)S1(=O)=O
active: SR leukemia -16.3%
inactive: RPMI-8226 leukemia 30.3% | OVCAR-8 ovarian 64% | OVCAR-5 ovarian 148% | OVCAR-4 ovarian 46.1% | SK-OV-3 ovarian 41% | IGROV1 ovarian 50.8% | OVCAR-3 ovarian 43.7% | HS 578T breast 66.4% | T-47D breast 80.1% | BT-549 breast 48.1% | MDA-MB-435 melanoma 58.3% | SW-620 colon 48.7% | MCF7 breast 31.1% | HCT-116 colon 29.1% | HCC-2998 colon 32.2% | KM12 colon 33.3%

CCCCCCCCCCCCCCCCNCCC[C@@H](C)[C@H]1CC[C@H]2[C@@H]3[C@H](OCCCN)C[C@@H]4C[C@H](OCCCN)CC[C@]4(C)[C@H]3C[C@H](OCCCN)[C@]12C
active: SR leukemia 2.63% | RPMI-8226 leukemia -15.4% | OVCAR-8 ovarian -48.9% | OVCAR-5 ovarian -3.67% | OVCAR-4 ovarian -37.1% | SK-OV-3 ovarian -45.7% | IGROV1 ovarian -41.8% | OVCAR-3 ovarian -10.5% | HS 578T breast -34% | T-47D breast -20.9% | BT-549 breast -26% | MDA-MB-435 melanoma -28.3% | SW-620 colon -25.3% | MCF7 breast -44.3% | HCT-116 colon -16.6% | HCC-2998 colon -32.4% | KM12 colon -24.3%

CCOc1ccc(Nc2nc(-c3c(C)nc4ncccn34)cs2)cc1
active: SR leukemia 6.09% | RPMI-8226 leukemia -9.92% | SK-OV-3 ovarian 3.86% | OVCAR-3 ovarian -20.9% | NCI/ADR-RES ovarian 8.95% | MDA-MB-435 melanoma -41% | HCT-116 colon 2.95% | KM12 colon 6.58%
inactive: OVCAR-8 ovarian 16.5% | OVCAR-5 ovarian 20.7% | OVCAR-4 ovarian 39.6% | IGROV1 ovarian 33.7% | HS 578T breast 34.1% | BT-549 breast 20.6% | SW-620 colon 24.6% | MCF7 breast 15% | HCC-2998 colon 23.4%

C/C(Cc1ccc(Cl)cc1)=C(\c1ccc(OCCN2CCCCCC2)cc1)c1ccc(OC(=O)C2CCCCC2)cc1
active: SR leukemia -0.529%
inactive: RPMI-8226 leukemia 37.2% | OVCAR-8 ovarian 66.2% | OVCAR-5 ovarian 73.4% | OVCAR-4 ovarian 80.6% | SK-OV-3 ovarian 88.1% | IGROV1 ovarian 46.8% | OVCAR-3 ovarian 71.8% | HS 578T breast 56.3% | T-47D breast 49.1% | BT-549 breast 86.6% | MDA-MB-435 melanoma 58.7% | SW-620 colon 56.9% | MCF7 breast 29.6% | HCT-116 colon 44% | HCC-2998 colon 10.4% | KM12 colon 53.1%

O=C(CCCCN1CCOCC1)Nc1ccc(Cn2nnc3c2C(=O)c2nnn(Cc4ccc(NC(=O)CCCCN5CCOCC5)cc4)c2C3=O)cc1
active: SR leukemia -22.2% | RPMI-8226 leukemia -18% | OVCAR-8 ovarian -36.2% | OVCAR-5 ovarian -23% | OVCAR-4 ovarian -73.9% | SK-OV-3 ovarian -68.2% | IGROV1 ovarian -68.3% | OVCAR-3 ovarian -58.2% | T-47D breast -50.5% | BT-549 breast -94.7% | MDA-MB-435 melanoma -77% | SW-620 colon -50.1% | MCF7 breast -51.7% | HCT-116 colon -91% | HCC-2998 colon -62.3% | KM12 colon -36.2%
inactive: HS 578T breast 12.5%

CCN(CC)CC(C)Nc1ccc([N+](=O)[O-])c2sc3ccccc3c(=O)c12 (stereo not drawn)
inactive: OVCAR-8 ovarian 24.6% | OVCAR-5 ovarian 53.9% | OVCAR-4 ovarian 32.9% | SK-OV-3 ovarian 33.8% | IGROV1 ovarian 22.3% | OVCAR-3 ovarian 36.6% | HS 578T breast 27.7% | NCI/ADR-RES ovarian 34.7% | BT-549 breast 60.4% | MDA-MB-435 melanoma 24.1% | SW-620 colon 19.1% | HCT-116 colon 24.5% | HCC-2998 colon 41.3% | KM12 colon 29.2%
active: SR leukemia -32.3% | RPMI-8226 leukemia -29.7%

CCCCN(CCCC)Cc1c(C)[nH]c2cc(OC)ccc2c1=O
inactive: SR leukemia 92.8% | RPMI-8226 leukemia 99.7% | OVCAR-8 ovarian 91.9% | OVCAR-5 ovarian 119% | OVCAR-4 ovarian 106% | SK-OV-3 ovarian 92.2% | IGROV1 ovarian 113% | OVCAR-3 ovarian 96.6% | HS 578T breast 103% | T-47D breast 95.7% | BT-549 breast 108% | MDA-MB-435 melanoma 104% | SW-620 colon 101% | MCF7 breast 94.8% | HCT-116 colon 95.2% | HCC-2998 colon 94.6% | KM12 colon 104%

O=C1C2CC=CCC2C(=O)N1CNc1ccc(Cl)cc1 (stereo not drawn)
inactive: SR leukemia 126% | RPMI-8226 leukemia 116% | OVCAR-8 ovarian 110% | OVCAR-5 ovarian 87.6% | OVCAR-4 ovarian 112% | SK-OV-3 ovarian 101% | IGROV1 ovarian 74.6% | OVCAR-3 ovarian 107% | HS 578T breast 79.3% | NCI/ADR-RES ovarian 95.2% | BT-549 breast 84.1% | MDA-MB-435 melanoma 108% | SW-620 colon 94% | MCF7 breast 102% | HCT-116 colon 90.1% | HCC-2998 colon 98.8% | KM12 colon 104%

O=C(Nc1cccc2[nH]c(C(F)(F)F)nc12)c1ccc(Br)cc1F
inactive: SR leukemia 18.5% | OVCAR-8 ovarian 33.2% | OVCAR-5 ovarian 98.9% | OVCAR-4 ovarian 11.8% | SK-OV-3 ovarian 65.1% | IGROV1 ovarian 42.2% | OVCAR-3 ovarian 24.4% | HS 578T breast 70.4% | NCI/ADR-RES ovarian 10.8% | BT-549 breast 19.4% | MDA-MB-435 melanoma 26.9% | SW-620 colon 41.6% | HCT-116 colon 22.7% | HCC-2998 colon 48.3% | KM12 colon 27%
active: RPMI-8226 leukemia 4.55%

Reference: PubChem BioAssay (NCI)
